These results are taken from PubChem BioAssay.

The nature of test [1]: inhibitors of TNFa-induced NFkB p65 translocation, primary screen, imaging, HUVEC, MLSMR starter and 10KST1 sets (AID 438;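 active = inhibition above 20% together with a positive visual image hit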;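 also: compound added about 3h40 before a 20 min TNFalpha stimulation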;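 as to inhibition: signal is the nuclear over cytoplasmic p65 intensity ratio per well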). The following applies: HUVEC TNFa-induced p65 nuclear translocation; cell count: measured here: nuclei count (cytotoxicity indicator), at 2.08 µM; inhibition: at 2 µM, stronger effect = higher value, 0% TNFa-plus-vehicle, 100% no-TNFa wells.
Test [2] is described as follows: inhibitors of mutant huntingtin aggregation, primary screen, imaging, exon1htt(103Q)mCFP cells, high-content imaging (AID 483;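 active = visual image review flags a hit and inhibition of aggregation exceeds 20%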;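 also: compound exposure lasted 3 days before fixation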;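 as to nuclei count: percent of the per-plate median nuclei count of sample wells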). The following applies: exon1htt(103Q)mCFP cell line, aggregate imaging, at 2 µM; inhibition of aggregation: stronger effect = higher value; nuclei count: measured here: cell count, toxicity.
Test [3] can be described thus: inhibitors of E-selectin induction by TNFa, primary screen, imaging, HUVEC, immunofluorescence, MLSMR starter and 10KST1 sets (AID 487;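 active = visually confirmed hit in the image check and inhibition above 20%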;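 as to inhibition: signal is fraction of cell area covered by stained E-selectin grains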;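 as to nuclei count: 100% = median nuclei count of all wells on the same plate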). The settings on record: HUVEC TNFalpha-induced E-selectin immunofluorescence imaging, at 2 µM; inhibition: stronger effect = higher value; nuclei count: measured here: cell number, toxicity.
Test [4] deals with Voltage-gated potassium channel subunit beta-2 (Rattus norvegicus) (UniProt P62483). Briefly: KvBeta enzyme negative modulators, primary screen, biochemical, NADPH fluorescence (AID 622;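 active = fluorescence slope higher than the sample average by over 3 SD, cut at about -0.22 in these data, passing the limit was not always enough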;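 also: slope of raw intensity against log time taken from 70 to 1610 s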). The settings on record: recombinant KvBeta, 4-cyanobenzaldehyde reduction, at 10 µM, stronger effect = higher value.
For test [5] the target is unchanged. Put plainly: KvBeta positive modulators, primary screen, biochemical, NADPH fluorescence (AID 623;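 active = NADPH fluorescence slope more negative than the mean of all samples by about 3 SD, 99.7% confidence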;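 also: fluorescence intensity change per second fitted from 20 to 320 s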). The following applies: Recombinant KvBeta, NADPH fluorescence decrease slope, 10 min; at 10 µM; stronger effect = lower value.
Test [6] deals with Alpha-2C adrenergic receptor (Homo sapiens) (UniProt P18825). Briefly: modulators of alpha2C/GIRK thallium flux, primary screen, cell-based, HEK293 alpha2C/GIRK1/2 (AID 624;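 active = fluorescence slope after compound addition differing from the mean of all screened samples at 99.7% confidence, in either direction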;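 also: slope of fluorescence ratio to pre-addition baseline per second over 15 to 24 s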). The following applies: thallium flux BTC fluorescence, at 10 µM, actives lie on both sides.
A short description of test [7]: inhibitors of Sendai virus-induced IRF3 signaling, primary screen, TLR/RLR signaling modifier project, cell-based, Sendai virus stimulus, luciferase, 10K MLSCN set (AID 602276;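 active = inhibition at or above 50% at 10 µM; inactive = inhibition below 50%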;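 also: firefly luciferase from ISG56 promoter only with Renilla not read in this screen; 0% = Sendai virus plus DMSO and 100% = medium plus DMSO without virus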). The following applies: HEK293 RL24 IRF3 luciferase reporter, at 10 µM, stronger effect = higher value.
The nature of test [8]: inhibitors of poly I:C-induced TLR3 signaling, primary screen, cell-based, poly I:C stimulus, luciferase, 10K MLSCN set (AID 602277). The settings on record: HEK293-TLR3 RL24 IRF3 luciferase reporter, at 10 µM, stronger effect = higher value.

Calls of active or inactive are those of the source.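 The calls were made as follows, unless noted: active = inhibition of the reporter signal at or above 50%; inactive = inhibition below 50%.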

Sequence of Voltage-gated potassium channel subunit beta-2 (Rattus norvegicus) (P62483 whole entry, looked up): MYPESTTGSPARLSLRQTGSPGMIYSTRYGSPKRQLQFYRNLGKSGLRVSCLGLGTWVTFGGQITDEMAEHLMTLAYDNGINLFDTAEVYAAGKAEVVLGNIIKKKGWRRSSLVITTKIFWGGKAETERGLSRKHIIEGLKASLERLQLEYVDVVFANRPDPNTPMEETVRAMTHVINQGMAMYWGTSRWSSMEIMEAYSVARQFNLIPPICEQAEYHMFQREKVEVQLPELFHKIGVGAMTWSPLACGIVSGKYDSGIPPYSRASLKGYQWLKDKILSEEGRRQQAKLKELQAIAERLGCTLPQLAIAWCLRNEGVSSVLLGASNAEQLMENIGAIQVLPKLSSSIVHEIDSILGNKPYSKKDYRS
Sequence of Alpha-2C adrenergic receptor (Homo sapiens) (P18825 whole entry, looked up): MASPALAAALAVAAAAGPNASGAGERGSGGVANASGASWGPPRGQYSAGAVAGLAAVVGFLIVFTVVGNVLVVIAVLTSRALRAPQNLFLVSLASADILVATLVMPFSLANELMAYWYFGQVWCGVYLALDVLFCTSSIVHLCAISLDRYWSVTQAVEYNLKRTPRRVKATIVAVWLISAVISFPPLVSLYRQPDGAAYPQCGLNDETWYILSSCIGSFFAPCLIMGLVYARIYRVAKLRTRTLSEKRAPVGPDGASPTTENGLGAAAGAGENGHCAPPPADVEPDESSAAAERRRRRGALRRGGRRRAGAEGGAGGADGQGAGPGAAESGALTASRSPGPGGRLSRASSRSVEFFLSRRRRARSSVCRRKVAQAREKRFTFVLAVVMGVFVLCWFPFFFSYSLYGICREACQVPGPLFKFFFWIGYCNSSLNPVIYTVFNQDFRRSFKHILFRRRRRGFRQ

For the compound `CCCc1ccc(Oc2cn[nH]c2-c2ccc(O)c(C)c2O)cc1`, the cell count in test [1] was found to be 679. Also, the inhibition in test [1] was 5.8% (inactive); in test [3], 16% (inactive); in test [7] it was -1.06% (inactive); in test [8], -27.9% (inactive). In addition, in test [2], the inhibition of aggregation was 11% (inactive). The values for the nuclei count in test [2] and in test [3] were 98% and 104%, respectively. Moreover, in test [4], the fluorescence slope is -0.602 (inactive). The NADPH fluorescence slope in test [5] is -1.2e-05 (inactive). Besides, in test [6], the slope was 0.00642 (inactive).
As for `CCOc1nc(-c2ccccc2)ccc1-c1noc(-c2ccc(OC)c(OC)c2)n1`, in test [1], the cell count was 418. Besides, the inhibition was 11.7% (inactive) in test [1], -27% (inactive) in test [3], 8.22% (inactive) in test [7] and 9.49% (inactive) in test [8]. Moreover, in test [2], the inhibition of aggregation was -27.9% (inactive). Also, the nuclei count in test [2] turned out to be 99.7%; in test [3], 107%. For the same compound, the fluorescence slope in test [4] was -0.385 (inactive). The NADPH fluorescence slope in test [5] was 5.6e-06 (inactive). Moreover, the slope in test [6] is 0.0092 (inactive).
Turning to `COc1ccccc1-n1c(-c2cccnc2)n[nH]c1=S`, the cell count in test [1] worked out at 204. The inhibition in test [1] is -4.8% (inactive); in test [3], -123% (inactive); in test [7], -0.823% (inactive); in test [8], -12.6% (inactive). Further, in test [2], the inhibition of aggregation was 17.2% (inactive). The nuclei count is 77% in test [2] and 107% in test [3]. Also, the fluorescence slope in test [4] is -0.598 (inactive). For the same compound, the NADPH fluorescence slope in test [5] was -4.1e-06 (inactive). The slope in test [6] is 0.0043 (inactive).
As to `c1ccc(Cn2nnc3c(N4CCCCCC4)ncnc32)cc1`, the cell count in test [1] was determined as 525. In addition, the inhibition was -4.2% (inactive) in test [1], -63.4% (inactive) in test [3], -20.2% (inactive) in test [7] and -76.6% (inactive) in test [8]. In addition, the inhibition of aggregation in test [2] is 35.8% (inactive). Also, the nuclei count in test [2] was found to be 76.5%; in test [3], 95.6%. Also, the fluorescence slope in test [4] was -0.55 (inactive). Besides, in test [5], the NADPH fluorescence slope is -2.5e-05 (inactive). The slope in test [6] is 0.0062 (inactive).
Regarding `CCOc1ccc(N2CC(C(=O)Nc3ccccc3OC)CC2=O)cc1` (centres undefined), in test [1], the cell count came to 663. Besides, the inhibition in test [1] is -3.4% (inactive); in test [3], -21.8% (inactive); in test [7], 5.76% (inactive); in test [8], -2.71% (inactive). For the same compound, the inhibition of aggregation in test [2] was -8.5% (inactive). For the same compound, the nuclei count in test [2] amounted to 89%; in test [3] it was 126%. Moreover, the fluorescence slope in test [4] was -0.404 (inactive). Besides, the NADPH fluorescence slope in test [5] is 2.8e-05 (inactive). Further, in test [6], the slope was 0.00536 (inactive).
On to `O=C(Nc1nccs1)c1ccc(COc2ccccc2Br)o1`, for which the cell count in test [1] came out at 694. Further, the inhibition in test [1] was -14.6% (inactive); in test [3] it was -85.8% (inactive); in test [7], 21.2% (inactive); in test [8] it was -63.2% (inactive). Besides, the inhibition of aggregation in test [2] is -27.8% (inactive). The nuclei count in test [2] stood at 111%; in test [3] it was 118%. The fluorescence slope in test [4] is -0.487 (inactive). Further, the NADPH fluorescence slope in test [5] is -5.4e-05 (inactive). For the same compound, in test [6], the slope was 0.00542 (inactive).
Turning to `Cc1cc(=O)n2nc(N3CCC(C(=O)N4CCN(Cc5ccccc5)CC4)CC3)sc2n1`, in test [1], the cell count was determined as 450. The inhibition in test [1] was -1% (inactive); in test [3], -31.7% (inactive); in test [7], 7.85% (inactive); in test [8], 3.68% (inactive). In test [2], the inhibition of aggregation was -0.2% (inactive). The nuclei count in test [2] is 113%; in test [3], 103%. Besides, the fluorescence slope in test [4] was -0.329 (inactive). Also, the NADPH fluorescence slope in test [5] was -5.5e-05 (inactive). Also, the slope in test [6] was 0.00533 (inactive).
In the case of `COc1ccc(C(C(C(=O)c2ccco2)N2CCOCC2)N2CCOCC2)cc1` (centres undefined), the cell count in test [1] is 534. Moreover, the inhibition in test [1] was 5.4% (inactive); in test [3], 57.2% (inactive); in test [7], 2.32% (inactive); in test [8] it was -5.02% (inactive). The inhibition of aggregation in test [2] was 2.2% (inactive). The figures for the nuclei count in test [2] and in test [3] were 87.8% and 91.5%, respectively. Besides, the fluorescence slope in test [4] is -0.401 (inactive). Besides, the NADPH fluorescence slope in test [5] was 1.7e-05 (inactive). The slope in test [6] was 0.0056 (inactive).
For `CC1CCCN(C(=O)C23CCC(C)(C(=O)C2)C3(C)C)C1` (centres undefined), the cell count in test [1] turned out to be 636. The inhibition in test [1] was 0% (inactive); in test [3] it was -29.8% (inactive); in test [7], 5.18% (inactive); in test [8], 8.32% (inactive). In addition, the inhibition of aggregation in test [2] was -8.3% (inactive). The results for the nuclei count in test [2] and in test [3] were 90.8% and 99.7%, respectively. Moreover, the fluorescence slope in test [4] was -0.593 (inactive). The NADPH fluorescence slope in test [5] was -1.7e-05 (inactive). Further, the slope in test [6] was 0.00596 (inactive).
With `CC12CCC(C(=O)N3CCCCC3)(CC1=O)C2(C)C` (centres undefined), the cell count in test [1] stood at 483. The inhibition in test [1] is 2% (inactive); in test [3], -305% (inactive); in test [7], 10.9% (inactive); in test [8] it was 28.7% (inactive). For the same compound, the inhibition of aggregation in test [2] is -4.8% (inactive). For the same compound, the results for the nuclei count in test [2] and in test [3] were 99.5% and 126%, respectively. Moreover, the fluorescence slope in test [4] is -0.299 (inactive). In test [5], the NADPH fluorescence slope was 8.8e-06 (inactive). Also, the slope in test [6] is 0.00667 (inactive).
For `CC(C)CCNC(=O)NC(=O)COc1ccccc1C#N`, in test [1], the cell count was 381. Besides, the inhibition is -23.5% (inactive) in test [1], -71.3% (inactive) in test [3], -47.7% (inactive) in test [7] and -112% (inactive) in test [8]. Moreover, in test [2], the inhibition of aggregation is 15.6% (inactive). Moreover, the values for the nuclei count in test [2] and in test [3] were 102% and 111%, respectively. Besides, the fluorescence slope in test [4] is -0.586 (inactive). The NADPH fluorescence slope in test [5] is -8.5e-06 (inactive). For the same compound, the slope in test [6] is 0.00627 (inactive).
For the compound `Cc1ccc(C)c(N(CC(=O)NCc2ccco2)C(=O)CCC(=O)Nc2ccccn2)c1`, the cell count in test [1] is 423. Also, the inhibition in test [1] was 5.1% (inactive); in test [3], -41% (inactive); in test [7] it was 15.1% (inactive); in test [8], 30.2% (inactive). Further, in test [2], the inhibition of aggregation was -7.8% (inactive). For the same compound, the figures for the nuclei count in test [2] and in test [3] were 114% and 105%, respectively. In addition, the fluorescence slope in test [4] was -0.608 (inactive). Further, in test [5], the NADPH fluorescence slope is -1.8e-05 (inactive). Besides, the slope in test [6] is 0.00608 (inactive).
Consider `COC(=O)c1ccc(NC(=O)Cn2nnc3ccccc32)cc1`, for which the cell count in test [1] was determined as 445. For the same compound, the inhibition in test [1] was -10.2% (inactive); in test [3] it was -8.2% (inactive); in test [7], -21.8% (inactive); in test [8] it was -69.7% (inactive). In addition, the inhibition of aggregation in test [2] is 8.3% (inactive). In addition, the nuclei count in test [2] and in test [3] was 134% throughout. Further, the fluorescence slope in test [4] was -0.377 (inactive). Moreover, the NADPH fluorescence slope in test [5] was -5.8e-05 (inactive). In test [6], the slope was 0.0057 (inactive).
`COc1cc2c(cc1OC)C(c1ccc(C)o1)CC(=O)N2` (centres undefined): the cell count in test [1] is 748. In addition, the inhibition is 0% (inactive) in test [1], -48.1% (inactive) in test [3], 11.9% (inactive) in test [7] and 30.4% (inactive) in test [8]. Also, the inhibition of aggregation in test [2] was -33.4% (inactive). Moreover, the nuclei count in test [2] came out at 112%; in test [3], 122%. Further, the fluorescence slope in test [4] is -0.574 (inactive). For the same compound, in test [5], the NADPH fluorescence slope was -3e-05 (inactive). Besides, the slope in test [6] was 0.00589 (inactive).
